Data from PubChem BioAssay AID1981 (Southern Research Specialized Biocontainment Screening …, 2009).
About 480 (22%) of roughly 2,200 compounds were called active. Not all results are given here. Entries with a potency or affinity are not part of this list. A number with no mark means an inactive call. The rule behind the calls is not given here.

Assay: S. Typhimurium GFP fluorescence modified counterscreen for PhoP regulon inhibitor project dose response (AID 1981);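 note: 0% = induced DMSO wells and 100% = uninduced wells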
Conditions: 4 h; series mostly up to 150 µM; inhibition: at the top concentration

Row | Compound | inhibition [%]
1 | Cc1cc(C)c2c(=O)[nH]c(SCC(=O)Nc3ccc(N(C)C)cc3)nc2n1 | 22.4
2 | CCOC(=O)C1=C(C)NC(=S)NC1c1ccc(OC(=O)c2ccco2)cc1 (configuration not stated) | -2.14
3 | COc1ccc(NC2=NC(=S)N(c3cccc(C)c3)C23CCCCC3)cc1 | -1.25
4 | O=C(O)/C=C/C(=O)Nc1cccc(C(F)(F)F)c1 | -8.86
5 | Cc1cccc(NC(=O)c2ccc(Cn3cc(C(F)(F)F)ccc3=O)cc2)c1 | -3.63
6 | CN(C)CC(C(=O)c1ccccc1)c1ccccc1 (configuration not stated) | 23.2
7 | Cc1ccc(C(=O)NCc2ccc(Cl)cc2)o1 | 2.23
8 | Cc1ccc(C(=O)Nc2ccc3c(c2)OCO3)o1 | 10.9
9 | O=C(NC(c1ccc(Cl)cc1)c1c(O)ccc2ccccc12)c1ccccc1 (configuration not stated) | -19
10 | CCCCCn1c(C(C)NC(=O)CCC)nc2ccccc21 (configuration not stated) | -0.25
11 | Cc1ccc2cccnc2c1NC(=S)NC(=O)c1ccccc1 | 24.2
12 | O=C(CCc1ccccc1)Nc1nc2ccc(S(=O)(=O)N3CCOCC3)cc2s1 | 30
13 | Cc1nc(SCC(=O)NC(C)c2ccccc2)c2oc3ccccc3c2n1 (configuration not stated) | -4.01
14 | CCCN(CCC)CCCNS(=O)(=O)c1ccc2c(c1)oc(=O)n2C | -2.37
15 | NC(=O)c1ccccc1NC(=O)/C=C/C(=O)O | -6.39
16 | O=C(/C=C/c1ccccc1)N1CCN(c2c(Cl)cccc2[N+](=O)[O-])CC1 | -10.6
17 | C=CCn1c(C)cc(C(=O)CSc2nc(N)cc(N)n2)c1C | 25.2
18 | Clc1ccc(Nc2ncnc3c2cnn3-c2ccccc2)cc1 | -9.26
19 | CCCNC(=O)CN(C1CCCCC1)S(C)(=O)=O | -3.08
20 | CCCCC(=O)NCCNC(=O)c1cc(OCC(F)(F)F)ccc1OCC(F)(F)F | -9.07
21 | Cn1c(COc2ccccc2)nnc1SCc1nc2ccccc2[nH]1 | -28.7
22 | Cc1ccc(C)c(/C=C/C(=O)c2ccccc(=O)c2O)c1 | 38.6
23 | COc1ccc(C2=Nc3nc(-c4ccccc4)cn3C(c3ccc(OC)cc3)C2)cc1 (configuration not stated) | 17.6

Row | Compound | inhibition [%]
24 | N/C(=N\OC(=O)N1c2ccccc2Sc2ccccc21)c1ccccc1 | 20.9
25 | CCc1nn2cc(C(=O)c3cc(Cl)ccc3O)cnc2c1-c1ccc(F)cc1 | 3.07
26 | CCN(C(C)=O)c1nc(CSc2nnc(NC(C)C)s2)cs1 | 2.43
27 | CC1CCC(NC(=O)C2c3ccccc3C(=O)N2Cc2cccs2)CC1 (configuration not stated) | 3.27
28 | Cn1ncc(Br)c1C(=O)NCc1cccs1 | -18.8
29 | O=C(CSc1nnc(-c2ccc(Br)cc2)o1)Nc1cccc2ccccc12 | -0.45
30 | O=C(CNc1ccccc1)Nc1ccc(F)cc1 | 14.3
31 | O=C(Nc1ccc(F)cc1)c1ccccc1F | -9.79
32 | O=C(Oc1c(Br)cc([N+](=O)[O-])cc1Br)c1cccnc1 | 29.2
33 | O=C(CCCN1C(=O)CCC1=O)Nc1ccc2c(c1)OCCO2 | -21.9
34 | CC(C)(C)c1nn(-c2ccccc2)c2[nH]c(=O)c(CNCc3ccco3)cc12 | -4.67
35 | O=P(Cc1cc[n+]([O-])cc1)(c1ccccc1)c1ccccc1 | -15.7
36 | CCCS(=O)(=O)N1CCCC(C(=O)N2CCN(c3ccccn3)CC2)C1 (configuration not stated) | 6.36
37 | COc1ccc(-c2cn[nH]c2-c2ccc(OCc3ccc([N+](=O)[O-])cc3)cc2O)cc1 | 15.1
38 | CC(Oc1ccc(Cl)cc1)c1ccnn1S(=O)(=O)c1ccccc1 (configuration not stated) | -5.43
39 | CCOC(=O)c1cc2sc(C)cc2n1CC(=O)NCc1ccc(F)cc1 | 1.75
40 | Cc1ccc(C(C)C)cc1C(=O)CC1(O)C(=O)N(C)c2ccccc21 (configuration not stated) | -7.31
41 | CCn1ncc(/C=C/C(=O)NCc2cn(C)nc2C)c1C | -3.98
42 | O=S(=O)(Nc1ccc(N=Nc2ccc(O)c3ccccc23)cc1)c1ccccc1 | 23.8
43 | COC(=O)COc1ccc(S(=O)(=O)Nc2ccccc2SC)cc1 | -20.6
44 | COc1ccc(OC)c(NC(=O)c2ccccc2NS(=O)(=O)c2cccc3cccnc23)c1 | 6.2
45 | O=C(CSc1ncn[nH]1)Nc1cccc2ccccc12 | -11.3
46 | CCn1c(CNC(=O)c2cccc(C)c2)nc2ccccc21 | -13.4

Row | Compound | inhibition [%]
47 | S=c1nc(-c2ccccc2)oc2c1CCCC2 | 18.1
48 | CCC(=O)c1cn(Cc2ccc(C#N)cc2)c2ccccc12 | 1.62
49 | O=c1c2oc3ccccc3c2ncn1Cc1ccc(Cl)cc1 | -20.7
50 | Cc1[nH]n(-c2ncc(-c3ccc(Cl)cc3)s2)c(=O)c1C(c1ccc(Cl)cc1)C(C#N)C#N (configuration not stated) | 26.5
51 | Cc1ccc(-n2nc(C)c(C3C(C#N)=C(N)Oc4c3c(=O)oc3ccccc43)c2Cl)cc1 (configuration not stated) | 30.2
52 | Cc1snc(S(=O)(=O)/C(C#N)=N\Nc2ccccc2)c1C#N | 7.12
53 | COc1ccc(CCC(=O)N2CCC3(CC2)OCCO3)cc1 | 1.72
54 | O=C(Nc1ccc2snnc2c1)Nc1cccc2ccccc12 | 8.11
55 | CC1OC(Nc2cccc3ccccc23)C(O)C(O)C1O (configuration not stated) | 1.5
56 | CC(C(=O)Nc1cc([N+](=O)[O-])ccc1Cl)N1CCN(c2ccccc2O)CC1 (configuration not stated) | -1.49
57 | CCCCNC(=O)Oc1cccc(N2CCCC2=O)c1 | -1.02
58 | CCOC(=O)c1sc(NC(=O)Nc2ccc(Cl)cc2)cc1C | -0.11
59 | Cc1ccnc2nc(C(=O)Nc3ccc4c(c3)OCO4)nn12 | -3.72
60 | CC(C)c1ccc(NC(=O)Nc2cc3sccc3n2C)cc1 | -12.3
61 | CCOC(=O)CN(C)Cc1c[nH]c2ccccc12 | 11.6
62 | Cc1[nH][nH]c(=O)c1C(c1ccc(O)c([N+](=O)[O-])c1)c1c(C)[nH][nH]c1=O | 26.4
63 | CCCc1[nH][nH]c(=O)c1C(c1ccc(Br)cc1)C(C#N)C#N (configuration not stated) | -8.16
64 | O=c1[nH][nH]c(-c2ccccc2O)c1C(C[N+](=O)[O-])c1cccc(Cl)c1 (configuration not stated) | 32.8
65 | CCCCCC(=O)Nc1ccc2ccccc2c1 | -4.56
66 | O=C(CSc1nnc(-c2ccc(O)cc2)n1-c1ccccc1)CC(=O)Nc1ccccc1 | 17.4
67 | O=C(O)CCc1nnc2n(Cc3ccc(F)cc3)c(=O)c3ccccc3n12 | 5.98
68 | COc1cc(CNc2ccc(CNc3ncn[nH]3)cc2)ccc1OCC(=O)NC(C)(C)C | -18.5
69 | O=S(=O)(NCc1ccccc1)c1cccc(S(=O)(=O)N2CCOCC2)c1 | -12.6

Row | Compound | inhibition [%]
70 | Cn1c(CC(=O)Nc2ccc(Cl)c(Cl)c2)nnc1SCC(=O)Nc1nccs1 | -18.6
71 | O=C(COC(=O)c1n[nH]c2ccccc12)NC(=O)NC12CC3CC(CC(C3)C1)C2 | -1.95
72 | Oc1ccc(C=Nc2cccc3ncccc23)c(O)c1 | 15.1
73 | O=C(COc1ccccc1)NC(=S)Nc1ccc2c3c(cccc13)CC2 | 3.59
74 | Cc1c(C)n(Cc2ccccc2)c2ncnc(NN)c12 | 7.72
75 | O=C(NCCCN1CCCC1=O)c1ccc(Cl)c(NS(=O)(=O)c2ccc(F)cc2)c1 | 3.52
76 | Cc1ccc(NC(=O)C(=O)NCCOc2ccccc2Cl)cc1 | -11.4
77 | CN(CCC(=O)Nc1ccc(Br)cc1)Cc1ccccc1 | 10.8
78 | COc1ccccc1CC(=O)N1CCN(c2ccccn2)CC1 | -30
79 | COC(=O)c1ccc2nc(C(F)(F)F)[nH]c2c1 | 3.82
80 | O=c1cc(-c2ccc([N+](=O)[O-])cc2)nc2cc(-c3ccc(Cl)cc3)[nH]n12 | -9.22
81 | COC(=O)c1c(C(=O)OC)c(-c2cccc(C)c2)n2c1CS(=O)(=O)C2 | -3.11
82 | O=C(NCc1ccc2c(c1)OCO2)c1ccc(-n2cnnn2)cc1 | -1.24
83 | COC(=O)c1ccccc1NC(=O)CS(=O)(=O)Cc1nc(-c2ccc(C)cc2)oc1C | -3.17
84 | COCCn1cc(C(=O)N2CCC(C)CC2)c2c3ccccc3n(C)c2c1=O | -18.2
85 | C=CCNc1ncnc2c1[nH]c1ccc(C)cc12 | 35.9
86 | C=CCNc1ncnc2c1[nH]c1ccc(Cl)cc12 | 29.7
87 | O=c1cc(Cc2ccccc2)[nH]c(=S)[nH]1 | 32.9
88 | CCNC(=O)COC(=O)CCC(=O)c1cccs1 | 14.6
89 | Cc1cccc(OCC(=O)N2CCN(Cc3ccncc3)CC2)c1 | -3.8
90 | O=C(CN(c1ccc(F)cc1)S(=O)(=O)c1ccc2c(c1)OCCO2)NCc1cccnc1 | -5.53
91 | COc1ccc(-c2ccc3c(N)c(C(=O)c4cccc(OC)c4)sc3n2)cc1 | 16.2
92 | N#Cc1nc(-c2ccco2)oc1NCCCN1CCOCC1 | -7.05

Row | Compound | inhibition [%]
93 | CCSc1cc(N2CCCC2)nc(-c2cccc(C)c2)n1 | -4.48
94 | COc1cccc(-n2c(SCC(=O)Nc3ccc4c(c3)CCC4)nc3ccccc3c2=O)c1 | 19.7
95 | CCOc1ccc(NC(=O)CCC(=O)n2nc(C)cc2C)cc1 | 1.24
96 | Cc1ccc(CNC(=O)C2CCCN(S(=O)(=O)c3c(C)noc3C)C2)cc1 (configuration not stated) | 1.56
97 | O=C(c1ccccc1S(=O)(=O)NCc1ccccc1)N1CCCC1 | -24.7
98 | CC(=O)Nc1ccc(-n2nnnc2SCC(=O)Nc2cccc(NC(=O)c3ccco3)c2)cc1 | 2.42
99 | O=[N+]([O-])c1ccccc1/C=N/N1CCN(c2ccncc2S(=O)(=O)N2CCCCC2)CC1 | -9.65
100 | C=CCNC(=O)CC(=O)N/N=C/c1ccc(C(=O)OC)cc1 | 1.15
101 | Cc1ccc(Cn2c(=N)n(CC(=O)c3ccc([N+](=O)[O-])cc3)c3ccccc32)cc1 | -11.2
102 | COC(=O)c1ccc(Nc2cc(C)nc3ccccc23)cc1 | -13
103 | COc1ccc(/C=N/NC(=O)CC(=O)NCc2cccnc2)cc1 | -0.29
104 | Cc1ccc(C(=O)NC(=S)Nc2cccc3c(C)cc(C)nc23)cc1 | -12.6
105 | COc1ccc2nc(-c3ccccc3)cc(OC)c2c1 | -1.78
106 | CN1c2ccccc2C(C)(C)[C@]12C=Cc1cc(O)ccc1O2 | 8.27
107 | CC(=O)Nc1cccc(OC(=O)c2ccoc2C)c1 | -14.3
108 | Nc1ccc(C2(c3ccc(N)cc3)c3ccccc3-c3ccccc32)cc1 | 18.9
109 | Cc1ccc(C(=O)NCC(=O)OCC(=O)N2CCCc3ccccc32)cc1 | -12.3
110 | O=C(N/N=C/c1cn(-c2ccccc2)nc1-c1ccc(F)cc1)c1ccc2c(c1)OCO2 | 30.2
111 | O=C(NNC(=O)c1ccccc1-n1cccc1)c1ccc(Cl)c(Cl)c1 | -16.2
112 | O=C(Cn1ncc2c(=O)oc3ccccc3c21)N1CCN(c2ccccn2)CC1 | 2.19
